# Unmarked numbers belong to inactive results. Active and inactive are the calls of the source. Calls follow the shape of the dose curve; as a rule, active = well fitted activation curve with a large enough effect; inconclusive = small, poorly fitted or top-dose-only effect; inactive = no such curve, though single readings can be large or run the other way.
# Molecular target: Cytochrome P450 3A4 (Homo sapiens) (UniProt P08684)
# Assay: qHTS Assay for Activators of Cytochrome P450 3A4 (AID 885); also: nearly all actives have a fitted effect of over 65% in size
# Outline: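 Signal was normalized against complete inhibition by 57 uM ketoconazole. The reaction used 20nM CYP3A4 with 25uM Luciferin-PPXE, 10-min compound preincubation and a 60-min NADPH-supported step at RT.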
# Chain of Cytochrome P450 3A4 (Homo sapiens) (P08684 whole entry, looked up): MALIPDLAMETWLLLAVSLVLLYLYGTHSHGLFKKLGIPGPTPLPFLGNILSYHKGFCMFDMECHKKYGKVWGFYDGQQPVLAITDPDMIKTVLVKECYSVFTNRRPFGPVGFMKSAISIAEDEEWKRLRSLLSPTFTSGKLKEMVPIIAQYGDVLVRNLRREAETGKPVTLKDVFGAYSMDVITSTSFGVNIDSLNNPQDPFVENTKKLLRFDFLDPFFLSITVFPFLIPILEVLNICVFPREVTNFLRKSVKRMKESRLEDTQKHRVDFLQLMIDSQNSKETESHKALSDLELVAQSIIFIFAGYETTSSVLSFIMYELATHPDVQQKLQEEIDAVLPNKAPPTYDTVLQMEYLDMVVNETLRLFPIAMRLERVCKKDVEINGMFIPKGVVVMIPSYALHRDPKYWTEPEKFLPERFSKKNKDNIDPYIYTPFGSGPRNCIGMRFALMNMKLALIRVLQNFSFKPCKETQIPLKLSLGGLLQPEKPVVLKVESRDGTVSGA
SMILES,Potency,"activity change, positive = activation"
COC(=O)[C@@]1(C)C=C[C@@H](Cc2ccccc2)N1C(=O)c1ccccc1,inactive,–
C[C@@H]1OC2C3=C(C(=O)[C@H]4O[C@@H]4[C@H]3O)[C@@H]1[C@H]1[C@H](C)OC=C3[C@H](O)[C@H]4O[C@H]4/C(=N\OCc4ccccc4)[C@@]321,–,-58.8% [at 11.4 µM]
c1ccc(-c2ccc(CN3C[C@@H]4C(c5ccccc5)C5(c6cccnc6)CC4(C5)[C@H]3c3ccccc3)cc2)cc1 (some centres undefined),inactive,–
Cc1cc2c(nc1C)CCCN2C[C@H](C)O/N=C1/[C@H]2O[C@@H]2[C@@H](O)[C@H]2[C@H]1CCn1c(=O)n(-c3ccccc3)c(=O)n12,–,-35.6% [at 11.4 µM]
CC(C)Cn1c(N)c(C(=O)COC(=O)c2cc(C(F)(F)F)nc3c(C(F)(F)F)cccc23)c(=O)n(C)c1=O,inactive,–
COc1ccc(COC(=O)N/N=C2/C[C@@H](O)[C@@H](O)[C@@H]3[C@@H]4C(=O)N(C(C)(C)C)C(=O)[C@H]4CC[C@H]23)cc1,–,-30.7% [at 11.4 µM]
C/C(CCN1CCc2nc(-c3ccccc3)c(-c3ccccc3)cc2C1)=N\OC[C@@H](O)[C@@H]1O[C@@H]2OC(C)(C)O[C@@H]2[C@H]1O,–,-41.3% [at 11.4 µM]
CC(=O)OC[C@@H]1O[C@H](CCO/N=C(\C)CCN2CCCc3nc(C)c(C)cc32)C=C[C@@H]1OC(C)=O,–,-42.6% [at 11.4 µM]
CCC1=C2CC[C@H]3C(=O)NC(=O)[C@H]3[C@H]2[C@@]2(C)C(=NCC3CC3)OC(=O)N2C1=O,inactive,–

# Reference: PubChem BioAssay (NCATS)
